The whole screen tested about 360,000 compounds, of which about 8,200 (2.3%) were called active. Rule as the data show it: active = inhibition above about 27%; inactive = the rest. The entries come from a sample that favours actives as a whole.

Fructose-bisphosphate aldolase (Mycobacterium tuberculosis (strain ATCC 25618 / H37Rv)), sequence (P9WQA3 whole entry, looked up): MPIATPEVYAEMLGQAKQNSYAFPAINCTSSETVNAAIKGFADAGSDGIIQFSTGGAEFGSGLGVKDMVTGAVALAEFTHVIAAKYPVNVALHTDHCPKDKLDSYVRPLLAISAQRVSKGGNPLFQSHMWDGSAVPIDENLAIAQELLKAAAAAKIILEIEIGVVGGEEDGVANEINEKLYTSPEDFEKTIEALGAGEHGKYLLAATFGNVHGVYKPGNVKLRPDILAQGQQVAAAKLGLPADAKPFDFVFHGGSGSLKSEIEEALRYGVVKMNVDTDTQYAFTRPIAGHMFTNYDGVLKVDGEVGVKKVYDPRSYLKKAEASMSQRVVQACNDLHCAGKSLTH

This test addresses Fructose-bisphosphate aldolase (Mycobacterium tuberculosis (strain ATCC 25618 / H37Rv)) (UniProt P9WQA3). Kind of test: M. tuberculosis aldolase activity blockers – biochemical, fluorescence, strain H37Rv, primary screen (AID 588726).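 Also: 0% = vehicle and 100% = reference inhibitor.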 The following applies: purified M. tuberculosis FBA, fluorescence read-out, at 1 µM, active compounds read high.
On to `O=C(CN(C(=O)CNC(=O)c1cccs1)c1cccc(F)c1)NC1CCCCC1`, for which the inhibition (commonly the drop in the measured response relative to a control, in per cent) is -0.45% (inactive).
Next, `CCOc1ccc(Nc2nc(Cc3nnc(SCC(=O)c4ccc(C)cc4)o3)cs2)cc1`: -1.31% (inactive).
Next, `c1ccc2c(-c3nn4nnnc4c4ccccc34)cccc2c1`: 1.01% (inactive); `COc1ccc(-c2coc3c(C(=O)NC(C)C)cccc23)c(C)c1`: -2.36% (inactive); `O=C(NCCN1CCN(Cc2ccccc2)CC1)c1cc2c(=O)[nH]c3ccccc3c2s1`: 47.8% (active).
Next, `Cc1ncoc1C(=O)N1CCCC(C(=O)c2ccc3c4c(cccc24)CC3)C1` (centres undefined): 17.8% (inactive); `COC(=O)c1cccnc1NC(=S)NC(C)C`: -6.99% (inactive); `CCOc1ccc(-c2noc(CCC(=O)NC3CCCC3)n2)cc1OC`: 1.23% (inactive).
On to `Cc1cc2cc3n(c2nn1)N=C(Cl)CC3`, for which the inhibition is 83.2% (active).
Next, `CCOC(=O)c1sc2nc(C)nc(Nc3ccc(OC)c(OC)c3)c2c1C`: 0.66% (inactive); `COc1ccc(C(=O)C2CCCN(C(=O)c3cnsn3)C2)c(C)c1` (centres undefined): 2.56% (inactive).
Then `CCc1cc(=O)oc2c(C)c(OCC(=O)N3CC[C@@]4(O)CCCC[C@H]4C3)ccc12`, with 36.8% (active); and `Cc1cc(C(=O)OC(C)C(=O)Nc2cccc(S(=O)(=O)N3CCOCC3)c2)c(C)o1` (centres undefined), with -3.62% (inactive); and `C[C@@H]1CN([C@@H](C)CO)C(=O)CCCn2nncc2CO[C@@H]1CN(C)S(=O)(=O)c1ccc(-c2ccccc2)cc1`, with -2.99% (inactive).
Then `O=C1NCC(Nc2ccccc2)C(=O)N1` (centres undefined), with -2.44% (inactive); and `CCOC(=O)c1c(C)c(C(=O)NCCc2ccc(S(N)(=O)=O)cc2)c(C)n1CC`, with -2.42% (inactive); and `Fc1ccc(COc2cccc(-c3n[nH]c(=S)o3)c2)cc1`, with 29.4% (active).
Consider `CC(=O)N(C)c1ccc(NC(=O)Nc2cccc3ccccc23)cc1`, for which the inhibition is 6.26% (inactive).
Next, `C#Cc1ccc(NC(=O)C2(C)CCN2C(=O)Cc2ccc(-c3ccccc3)cc2)cc1` (centres undefined): -1.12% (inactive).
Turning to `COc1ccccc1N1CCN(CC(=O)NCCc2ccc(S(N)(=O)=O)cc2)CC1`, the inhibition is 0.12% (inactive).
Next, `Nc1c(N(CCO)C(=O)C2CCCCC2)c(=O)[nH]c(=O)n1Cc1ccccc1`: 5.19% (inactive).
For the compound `CN(Cc1ccc(C(F)(F)F)cc1)C(=O)[C@H]1O[C@@H](n2cnc3c(N)ncnc32)[C@H](O)[C@@H]1O`, the inhibition is -0.98% (inactive).
Then `Cc1ccc2c(C(=O)CN3CCCC3)c(C)[nH]c2c1`, with -0.06% (inactive); and `Cc1nc(C(=O)NCc2ccccc2)sc1C1(C)CC(c2cccnc2)=NO1` (centres undefined), with -0.93% (inactive); and `COc1cc(/C=C/C(=O)O)cc(S(=O)(=O)Nc2ccccc2C(=O)NCCc2ccccc2)c1OC`, with 0.65% (inactive).
Then `COC(=O)c1ccc(C)c(NC(=O)Cn2c(C)csc2=O)c1`, with -1.21% (inactive); and `O=C(c1c(F)cccc1Cl)N1CCN(c2ccccn2)CC1`, with 116% (active); and `CCC1CCCCN1C(=O)CSc1nc2c(c(=O)n1C)SC(C)C2` (centres undefined), with -1.89% (inactive).
Next, `Cc1oc(-c2ccccc2F)nc1CS(=O)CC(=O)NCCN1CCCCC1C` (centres undefined): -1.66% (inactive).
As for `O=C(NC1CCCC1)C(c1ccccn1)N(C(=O)c1csnn1)C1CCCC1` (centres undefined), the inhibition is 2.16% (inactive).
As to `O=S(=O)(c1cccc(-c2nnc(SC(F)F)n2-c2ccccc2)c1)N1CCCCC1`, the inhibition is 5.7% (inactive).
Then `O=C(N/C(=C\c1ccc([N+](=O)[O-])cc1)C(=O)N1CCOCC1)c1cccc(Br)c1`, with -1.01% (inactive); and `CCCc1nc2oc3c(=O)[nH]cnc3c2c2c1COC(C)(C)C2`, with 40.7% (active).
Then `CCOC(=O)C1=C(N)N(c2ccc(C)cc2)C2=C(C(=O)CCC2)C1c1cccs1` (centres undefined), with -1.49% (inactive).
For the compound `Cn1cnnc1Sc1ccc(CN2CCN(C3CCCC3)C(CCO)C2)o1` (centres undefined), the inhibition was -0.65% (inactive).
Next, `COc1cc(OC)c(S(=O)(=O)Nc2ccccc2C(=O)O)cc1S(=O)(=O)Nc1ccccc1C(=O)O`: 30.9% (active); `COc1ccc(-n2c(SCC(=O)Nc3ccc4c(c3)OCO4)nnc2C(C)N2CCCCC2)cc1` (centres undefined): 0.95% (inactive).
On to `COC(=O)c1c(NC(=O)CN2C(=O)NC(CCc3ccccc3)C2=O)sc2c1CCCCC2` (centres undefined), for which the inhibition was -0.99% (inactive).
Next, `CCCc1cc(=O)[nH]c(SCC(=O)N2CCN(S(=O)(=O)c3ccc(C)cc3C)CC2)n1`: -1.1% (inactive); `Nc1ccccc1-c1nc2ccncc2[nH]1`: 83.7% (active); `CC(Oc1cccc(Cl)c1)C(=O)NC1CC(C)(C)NC(C)(C)C1` (centres undefined): 0.76% (inactive).
Then `CC1(C)Cc2c(sc3nc(SCC(=O)NCc4ccccc4)n(-c4ccccc4)c(=O)c23)CS1`, with 1.67% (inactive); and `CCc1ccc(C(=O)NC(=S)Nc2ccccc2N2CCOCC2)cc1`, with 0.12% (inactive).
Next, `CN(CCOc1ccccc1)C(=O)c1cc(-c2ccco2)nc2ccccc12`: 29.6% (active); `O=C(CSc1ncccn1)N1CCCC1`: 1.75% (inactive).
Turning to `CCC(C)(C)n1nnnc1CN1CCN(c2nc3ccc(C)cc3cc2C#N)CC1`, the inhibition is 3.89% (inactive).
Next, `O=C(Cn1nnc(-c2ccccc2)n1)NC(=O)NC1CCCC1`: 0.56% (inactive); `CCCCn1c(=S)[nH]c2ncccc2c1=O`: 0.66% (inactive); `N#Cc1c(N)nc2c(c1N)CC(C(F)(F)F)O2` (centres undefined): 0.26% (inactive).
For `Cc1ccc2c(NC(=O)C3CC3)cccc2n1`, the inhibition was 3.11% (inactive).
Take `CCN(CC(=O)NCc1cccs1)c1nnnn1-c1ccccc1`: the inhibition was -0.27% (inactive).
Next, `CCOCCCNC(=O)c1c[nH]c2cc(C)ccc2c1=O`: 4.52% (inactive); `CCOC(=O)c1cc(C)nc(S(C)(=O)=O)c1C#N`: 3.95% (inactive).
As for `O=C(CNC(=O)c1ccccc1Br)NCCSc1ccc(Br)cc1`, the inhibition was 2.75% (inactive).
Then `COc1ccc(C(=O)OCC(=O)NC(=O)CCSc2ccccc2)cc1`, with -0.72% (inactive); and `Cc1nn2c(=O)cc(COC(=O)c3ccc(NC(=O)C(C)(C)C)cc3)nc2s1`, with -0.5% (inactive).
`Cc1cccn2c(=O)c3cc(C(=O)NC4CCCCC4)sc3nc12`: the inhibition is 9.42% (inactive).
Next, `O=C(O)CCc1nc2cc(Cl)ccc2n(Cc2ccccc2)c1=O`: 1.59% (inactive); `O=C(Nc1cccc2ccccc12)N1CCC2(CC1)OCCO2`: 44.6% (active); `Cc1nnc(SCC(=O)Nc2ccc(S(=O)(=O)Nc3ccc(Cl)nn3)cc2)s1`: -1.39% (inactive).
Next, `COc1ccc(CCNC(=O)CCCCCNC(=O)N2CCn3c2nc2ccccc23)cc1OC`: -0.38% (inactive); `CC1CCCC(NC(=O)COC(=O)[C@@H]2CC(O)CN2S(=O)(=O)c2ccc3c(c2)OCCO3)C1C` (some centres undefined): 0.53% (inactive); `Cc1cc(C)c2nc3nc(C)cc(C)c3c(N)c2c1`: 42.9% (active).
Next, `Cc1ccnc(NS(=O)(=O)c2ccc(NC(=O)c3oc4ccc(F)cc4c3C)cc2)n1`: 1.55% (inactive); `CCOc1ccc(CCNC(=O)COC(=O)C2CCN(c3ccc(C(F)(F)F)cn3)CC2)cc1OCC`: 2.79% (inactive).
Take `Nc1nc2cc(Cl)ccc2n1N`: the inhibition was 1.5% (inactive).
Then `COC(=O)c1ccccc1NC(=O)CSc1ccccn1`, with 1.02% (inactive); and `CC1(C)Cc2c(C#N)c(SCc3nc4ccccc4[nH]3)nc(N3CCOCC3)c2CO1`, with 29.3% (active); and `O=C(CN1CCN(S(=O)(=O)/C=C/c2ccccc2)CC1)NC(=O)NCc1ccco1`, with -1.09% (inactive).
Then `CCOc1ccc(-c2nc(C)sc2CC(=O)O)cc1`, with 5.29% (inactive).
For the compound `Cc1ccc(-n2c(=O)c(C#N)cc3c(=O)n4ccccc4nc32)cc1C`, the inhibition was 67% (active).
Then `CC(C)OCCCNc1ncnc2c1[nH]c1ccc(F)cc12`, with 31.8% (active); and `CC(C)NC(=O)C(=O)NCCN1CCN(S(=O)(=O)c2ccc(Cl)cc2)CC1`, with 2.59% (inactive).
Next, `N#Cc1cccc(OC(=O)c2ccc3c(=O)n4c(nc3c2)CCC4)c1`: 1.39% (inactive); `Nn1c(SCC(=O)NC2CCCC2)nnc1-c1ccccc1F`: -0.66% (inactive); `C1=C(N2CCOCC2)/C(=C/c2nc3ccccc3[nH]2)CC1`: 14.8% (inactive).
Then `COc1ccccc1N(CC(=O)N/N=C(\C)c1ccccc1O)S(=O)(=O)c1ccc(C)cc1`, with 2.36% (inactive); and `COC(=O)c1sc(N)c(C(=O)OC)c1COC(=O)CNS(=O)(=O)c1ccc(C)cc1`, with 1.77% (inactive); and `COc1ccc(CNC(=O)CN(C(=O)c2csnn2)c2cnc3ccccc3c2)cc1`, with 3.6% (inactive).
In the case of `CC(=O)Nc1cccc(Nc2ccc(C#N)cc2)c1`, the inhibition was 0.34% (inactive).
Then `Cc1nc(NCCN)c(C#N)c2c1COC(C)(C)C2`, with 27.9% (active); and `CC(CN1CCOCC1)c1ccccc1` (centres undefined), with -0.87% (inactive); and `CCCN(CCC)CCCNC(=O)CNC(=O)c1nn(-c2ccc(OC)cc2)c(=O)c2ccccc12`, with 1.04% (inactive).
Next, `CC(C)CCNC(=O)CC1C(=O)N(Cc2ccccc2)C(C)c2nc3ccccc3n21` (centres undefined): -2.2% (inactive).
For the compound `CCc1nnc(NC(=O)CSc2nc3ccccc3c(=O)n2CCCOC)s1`, the inhibition was -4.95% (inactive).
Then `COc1cccc(C2CC(c3cccs3)=NN2C(=O)CSC2=NCCS2)c1OC` (centres undefined), with 6.98% (inactive).
Then `Cn1cccc1C(C#N)c1ccccc1C#N` (centres undefined), with -1.4% (inactive).
Next, `COc1cccc(N(CC(=O)NC2CCCC2)C(=O)Cn2nnc(-c3ccc(C)o3)n2)c1`: 2.95% (inactive); `CN1CCN(Cc2ccc(OC(F)(F)F)cc2)CC1`: -3.02% (inactive); `CCOC(=O)CSc1nnc(NC(=O)C2CC(=O)N(c3ccc(F)cc3)C2)s1` (centres undefined): -1.95% (inactive).
For the compound `COCCNS(=O)(=O)c1cc(Br)ccc1OC`, the inhibition was 0.54% (inactive).
As to `C=CCn1c(=O)n(C)c2c(=O)n(C)c(=O)n(C)c21`, the inhibition is 1.89% (inactive).
`Cc1ccc(S(=O)(=O)N2CCN(C(=O)CSc3cc(C)ccc3C)CC2)c(C)c1`: the inhibition was 29.2% (active).
Next, `CCOC(=O)c1ccn(-c2nc(-c3ccco3)cc(C(F)(F)F)n2)n1`: 10.6% (inactive).
Then `Cc1nc2scc(-c3cccs3)c2c(=O)n1N`, with -0.89% (inactive); and `COc1ccc2nc(-c3ccccn3)ccc2c1`, with 77.3% (active).
Next, `COc1cccc(NC(=O)CN(C)C(=O)CSC(=S)N2CCCC2)c1`: 3.18% (inactive); `Cc1cc(C)n(-c2nc(O)cc(=O)[nH]2)n1`: -2.32% (inactive); `CC(=O)N1CCN(S(=O)(=O)c2c(F)cc(F)c(Cl)c2F)CC1`: -0.88% (inactive).
